The text below walks through data of PubChem BioAssay AID624255 (Broad Institute, 2012).

Usually inhibition stands for the change of the read-out against control, counted positive when it falls.

Out of some 77,000 compounds screened, about 4,600 (6%) were called active. Not shown: some 1% with an inconclusive outcome. The full list was thinned out, with actives kept by preference. A number with no mark means an inactive call.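 The calls were made as follows: active = mean inhibition above about 93%, with at least 55% of replicates each passing it (limit read from the data, passing the limit was not always enough); inconclusive = only one of those two conditions holds; inactive = neither condition holds.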

A short description of the test: T. cruzi intracellular proliferation inhibitors, primary screen, cell-based, beta-gal Tulahuen parasites, NIH3T3 host, luminescence (AID 624255). The conditions noted are these: T. cruzi beta-gal in NIH3T3, GalScreen luminescence, 90 h; at 8.34 µM; active compounds read high.
Take `CCCC#Cc1cnc2c(c1)C(=O)N([C@H](C)CO)C[C@H](C)[C@H](CN(C)C(=O)Cc1ccncc1)O2`: the inhibition was -5.16%. In the case of `O=C(C[C@@H]1C[C@@H]2c3cc(NC(=O)Nc4ccc(C(F)(F)F)cc4)ccc3O[C@@H]2[C@@H](CO)O1)NCCc1ccccc1` it was 93.5%; in that of `C[C@@H]1CCCCO[C@H](CN(C)S(=O)(=O)c2cccs2)[C@H](C)CN([C@H](C)CO)C(=O)c2cc(NC(=O)c3ccccc3)ccc2O1`, 88.6%; in that of `C[C@H]1CN([C@@H](C)CO)S(=O)(=O)c2ccc(C#CC3CCCC3)cc2O[C@@H]1CN(C)C(=O)c1cccc(F)c1`, 115% (active). Regarding `O=C(CC1CC1)N1CC[C@@H]2[C@H](CO)Nc3ccc(-c4ccc(F)cc4)cc3[C@@H]21`, the inhibition is 89.6%. As for `CCCC#Cc1ccc([C@@H]2[C@@H](C#N)N(C(=O)C3CCCC3)[C@@H]2CO)cc1`, the figure is 102% (active); as for `COc1cccc(S(=O)(=O)N2C[C@H](O)COC[C@H]3O[C@@H](CC(=O)N4CCN(c5ccccc5)CC4)CC[C@@H]32)c1`, 12.2%; as for `C[C@H](CO)N1C[C@H](C)[C@@H](CN(C)C(=O)C2CCCCC2)Oc2cc(-c3ccccc3)ccc2S1(=O)=O`, 103% (active). In the case of `Cc1cccc(S(=O)(=O)N2C[C@@H](O)COC[C@H]3O[C@H](CC(=O)Nc4ccc(-c5ccccc5)cc4)CC[C@@H]32)c1`, the inhibition was 94.5%. As for `C[C@@H]1CCCCO[C@H](CN(C)C(=O)CCCN(C)C)[C@H](C)CN([C@H](C)CO)C(=O)c2cc(NC(=O)CCC(F)(F)F)ccc2O1`, the figure is 16.6%. In the case of `Cc1noc(C)c1NC(=O)N(C)C[C@@H]1OCCCC[C@H](C)Oc2ccc(NS(=O)(=O)c3c(C)noc3C)cc2C(=O)N([C@@H](C)CO)C[C@@H]1C` it was -9.2%. As for `CCC(=O)N(C)C[C@H]1Oc2cc(C#CC3CCCC3)ccc2S(=O)(=O)N([C@H](C)CO)C[C@@H]1C`, the figure is 86.4%; as for `CN(C)C(=O)[C@H]1[C@H](CO)[C@H]2Cn3c(ccc(-c4ccc(F)cc4)c3=O)[C@H]2N1C(=O)c1ccccn1`, 32.7%; as for `COc1cccc(NC(=O)N2CC[C@@H]3[C@@H](CO)N(C)c4ccc(-c5cccc(F)c5)cc4[C@@H]32)c1`, 30.5%. Regarding `Cc1ccc(S(=O)(=O)N(C)C[C@@H]2OCCCC[C@@H](C)Oc3ccc(NS(=O)(=O)c4ccccc4)cc3C(=O)N([C@H](C)CO)C[C@@H]2C)cc1`, the inhibition was 55%. In the case of `CO[C@H]1CN(C)C(=O)c2ccc(NS(C)(=O)=O)cc2OC[C@@H](C)N(C(=O)c2ccc3c(c2)OCO3)C[C@@H]1C` it was 22.5%. In the case of `C[C@@H]1CN([C@@H](C)CO)C(=O)c2cc(-c3cncnc3)cnc2O[C@@H]1CN(C)C(=O)c1ccccc1F` it was 92.3%; in that of `C[C@@H]1CN([C@@H](C)CO)C(=O)c2cc(NC(=O)C3CCCCC3)ccc2O[C@@H](C)CCCCO[C@H]1CN(C)Cc1ccncc1`, 106% (active); in that of `CNC[C@H]1OCCCC[C@@H](C)Oc2ccc(NS(C)(=O)=O)cc2C(=O)N([C@H](C)CO)C[C@H]1C`, 101% (active). In the case of `Cc1cccc(-c2ccc([C@@H]3[C@H](CO)N4CCCCN(Cc5ccncc5)C[C@@H]34)cc2)c1` it was 92%; in that of `COc1ccc(C#Cc2cnc3c(c2)C(=O)N([C@H](C)CO)C[C@H](C)[C@H](CN(C)S(=O)(=O)c2ccc(F)cc2)O3)cc1OC`, 104%; in that of `C/C=C/c1ccc([C@@H]2[C@@H](CO)N(C(=O)CC)[C@H]2CN(C)C(=O)C2CC2)cc1`, 15%. With `C[C@@H]1CCCCO[C@H](CN(C)S(=O)(=O)c2ccc(Cl)cc2)[C@H](C)CN([C@H](C)CO)C(=O)c2cc(NC(=O)NC3CCCCC3)ccc2O1`, the inhibition is 92.2%. In the case of `C[C@@H]1CN([C@H](C)CO)C(=O)c2cc(C#CCN(C)C)cnc2O[C@H]1CN(C)C(=O)Cc1ccncc1` it was 67.2%; in that of `C[C@H]1CN([C@@H](C)CO)C(=O)c2c(c3ccccc3n2C)-c2ccccc2CO[C@H]1CN(C)S(=O)(=O)c1ccc(C#N)cc1`, 29.4%; in that of `C[C@@H]1CN([C@H](C)CO)C(=O)Cc2cc(NC(=O)Nc3ccccc3)ccc2O[C@@H]1CN(C)Cc1ccc(C(F)(F)F)cc1`, 86.5%. As for `O=C(c1ccc(F)cc1)N1CCCCN2[C@H](C1)[C@@H](c1ccc(C#CC3(O)CCCC3)cc1)[C@@H]2CO`, the figure is 113% (active); as for `Cc1noc(C)c1S(=O)(=O)Nc1ccc2c(c1)C(=O)N([C@H](C)CO)C[C@@H](C)[C@@H](CN(C)C(=O)C1CCCCC1)OCCCC[C@@H](C)O2`, 48.7%.

On to `C[C@H](CO)N1C[C@H](C)[C@H](CN(C)Cc2ccc(Cl)c(Cl)c2)OCCCC[C@H](C)Oc2ccc(NC(=O)NC3CCCCC3)cc2C1=O`, for which the inhibition was 86.3%. In the case of `Cc1ccc(S(=O)(=O)N(C)C[C@@H]2Oc3c(NC(=O)c4nc5ccccc5s4)cccc3C(=O)N([C@H](C)CO)C[C@@H]2C)cc1` it was 110% (active); in that of `CO[C@H]1CN(C)C(=O)c2cc(NS(C)(=O)=O)ccc2OC[C@@H](C)N(C)C[C@@H]1C`, 13.7%. As for `O=C(CN1CCOCC1)N1CCCCN2[C@@H](CO)[C@H](c3ccc(/C=C/c4ccccc4)cc3)[C@@H]2C1`, the figure is 102% (active); as for `Cc1ccc(S(=O)(=O)Nc2ccc3c(c2)C(=O)N([C@H](C)CO)C[C@@H](C)[C@@H](CN(C)S(C)(=O)=O)OCCCC[C@@H](C)O3)cc1`, 29.2%; as for `CN1C[C@@H]2[C@H](c3ccccc31)[C@H](CO)N2C(=O)Nc1ccc(F)cc1`, 15.1%. For `CS(=O)(=O)N1[C@H](C#N)[C@H](c2ccc(C#CC3CC3)cc2)[C@H]1CO`, the inhibition is 93%. As for `CN(C)C(=O)C[C@@H]1CC[C@H](NC(=O)NC2CCCC2)[C@H](CO)O1`, the figure is -49.3%; as for `CC(C)NC(=O)Nc1ccc2c(c1)CC(=O)N([C@@H](C)CO)C[C@@H](C)[C@H](CN(C)CC1CC1)O2`, 14.2%; as for `C[C@@H](O)C#Cc1ccc([C@H]2[C@@H](CO)N3CCCCN(S(=O)(=O)c4ccccc4)C[C@@H]23)cc1`, 59.2%. In the case of `CC(=O)N(C)C[C@H]1Oc2ncc(C#Cc3ccccn3)cc2C(=O)N([C@H](C)CO)C[C@@H]1C` it was 57.3%. As for `CCCN1[C@H](C(=O)NC2Cc3ccccc3C2)[C@@H](CO)[C@@H]2Cn3c(cccc3=O)[C@@H]21`, the figure is -19.6%. Turning to `CCCC#Cc1ccc([C@@H]2[C@@H](C#N)N(C(=O)C3CCC3)[C@H]2CO)cc1`, the inhibition was 92.4%. As for `Cc1ccc(-c2ccc3c(c2)O[C@H](CN(C)C)[C@@H](C)CN([C@H](C)CO)S3(=O)=O)cc1`, the figure is 107% (active). For `O=S(=O)(c1ccccc1)N1CC[C@@H]2[C@@H](CO)Nc3ccc(C#Cc4cccc(F)c4)cc3[C@@H]21`, the inhibition was 105% (active). As for `COc1ccc(S(=O)(=O)N(C)C[C@@H]2Oc3c(NC(=O)NC(C)C)cccc3C(=O)N([C@@H](C)CO)C[C@@H]2C)cc1`, the figure is 11.6%; as for `COc1ccc(CN(C)C[C@@H]2OCCCC[C@H](C)Oc3ccc(NS(=O)(=O)c4cccs4)cc3C(=O)N([C@H](C)CO)C[C@@H]2C)cc1`, 44.9%; as for `COc1ccccc1-c1ccc([C@@H]2[C@@H](CO)N3CCCCN(C(=O)c4ccncc4)C[C@@H]23)cc1`, 52.8%. As for `O=C(C[C@@H]1CC[C@@H](NS(=O)(=O)c2ccccc2)[C@H](CO)O1)NCc1ccc(Cl)c(Cl)c1`, the figure is -48.5%; as for `COc1ccc(C#Cc2ccc([C@H]3[C@@H](CO)N4CCCCN(S(=O)(=O)c5cn(C)cn5)C[C@H]34)cc2)cc1`, 50.5%; as for `C[C@@H]1CN([C@@H](C)CO)C(=O)c2cc(C#CC3CCCCC3)cnc2O[C@@H]1CN(C)Cc1cncnc1`, 53.7%.

Consider `CNC(=O)C[C@H]1CC[C@H]2[C@@H](COc3ccc(NC(=O)c4cccc(OC)c4)cc3C(=O)N2C)O1`, for which the inhibition is 3.49%. As for `C[C@@H]1CN([C@@H](C)CO)S(=O)(=O)c2ccc(C#Cc3ccc(F)cc3)cc2O[C@@H]1CN(C)CC1CC1`, the figure is 11.3%; as for `CN1[C@@H]2c3ccc(C4=CCCCC4)c(=O)n3C[C@H]1[C@H](CO)[C@H]2C(=O)NCc1ccc(F)cc1`, 66.5%; as for `C[C@H]1CN([C@@H](C)CO)C(=O)Cc2cc(NS(=O)(=O)c3ccccc3)ccc2O[C@H]1CN(C)Cc1ccc(C(=O)Nc2ccccc2N)cc1`, 48%.

Take `COCC(=O)N1CCCCN2[C@H](CO)[C@@H](c3ccc(-c4ccc(OC)cc4)cc3)[C@@H]2C1`: the inhibition was 4.91%. In the case of `CCC(=O)N1[C@@H](CO)[C@@H]2c3ccccc3N(C(=O)c3ccccc3F)C[C@@H]21` it was 6.74%; in that of `CC(C)(C)[S@@](=O)N1Cc2cc(C(=O)NCc3ccc4c(c3)OCO4)nc(-c3cccc(-c4ccccc4)c3)c2[C@H]1CCO`, 99.7% (active). In the case of `CO[C@@H]1CC[C@@H]2CCOc3ccc(C#N)cc3C(=O)N(C)C[C@@H](C)C(=O)N(C)C[C@@H]1O2` it was 9.86%; in that of `COc1ccc(S(=O)(=O)N(C)C[C@@H]2OCCCC[C@@H](C)Oc3ccc(NS(=O)(=O)c4ccccc4)cc3C(=O)N([C@@H](C)CO)C[C@H]2C)cc1`, 71.3%. As for `COc1ccc(-c2ccc3c(c2)[C@@H]2[C@@H](CCN2C(=O)Cc2ccccn2)[C@H](CO)N3C)cc1`, the figure is 90.9% (active).

For `Cc1ccc(S(=O)(=O)Nc2ccc3c(c2)C(=O)N([C@H](C)CO)C[C@@H](C)[C@@H](CN(C)C(=O)CCC(F)(F)F)OCCCC[C@@H](C)O3)cc1`, the inhibition was 47.6%. As for `O=C(CN1CCOCC1)N[C@@H]1CC[C@H](CCNS(=O)(=O)c2ccccc2F)O[C@H]1CO`, the figure is 2.08%; as for `COCC(=O)N1C[C@H](C)[C@@H](OC)CN(C)C(=O)c2cc(NC(=O)c3ccc(OC)cc3)ccc2OC[C@H]1C`, 5.7%. As for `C[C@H](O)C#Cc1cnc2c(c1)C(=O)N([C@H](C)CO)C[C@H](C)[C@@H](CN(C)C(=O)Nc1ccc(F)cc1)O2`, the figure is 41%. As for `CC(C)CC#Cc1ccc2c(c1)O[C@@H](CN(C)C(=O)c1ccccc1F)[C@H](C)CN([C@H](C)CO)S2(=O)=O`, the figure is 54%.
